CYP2C19 act: human CYP2C19 activators, primary screen, biochemical, luminescence; AID 1025, 2008; Cytochrome P450 2C19 (Homo sapiens), P33261; recombinant CYP2C19, luciferin-H EGE luminescence; stronger effect = higher value; 0 = fully inhibited enzyme, 1 = untreated enzyme; activation factor at 5 µM; 96,000 tested, under 10 active;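 active = activation factor of at least 2 at 5 µM in the primary screen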;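 also: 0 = wells with 2.5 mM tranylcypromine and 1 = vehicle-only wells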
sEH inhibitor: soluble epoxide hydrolase inhibitors, primary screen, biochemical, human sEH. hit rate 0.34% among 91,000. Bifunctional epoxide hydrolase 2 (Homo sapiens), P34913. AID 707, 2007. recombinant human sEH enzymatic activity assay. inhibition, % at 2 µM; in the data active = inhibition above about 80%
CYP2C19 inh: blockers of cytochrome P450 2C19 activity – biochemical, luminescence, ADME assay, primary screen. hit rate 21% among 96,000. P33261. CYP2C19 Supersomes, luciferin-H EGE luminescence, 30 min. inhibition, % at 5 µM;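 active = CYP2C19 inhibition above a set limit at 5 µM in the primary screen, cut at about 50% in these data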;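 also: plate controls were negative control wells for no effect and 2.5 mM tranylcypromine positive control for full effect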
sEH act: soluble epoxide hydrolase activators, primary screen, biochemical, human sEH; Bifunctional epoxide hydrolase 2 (Homo sapiens), P34913; purified human sEH enzymatic activity, activator screen; activation, % at 2 µM; hit rate 0.04% among 91,000; AID 717, 2007; in the data active = activation above about 37%
CYP2C9 act: human CYP2C9 activators, primary screen, biochemical, luminescence. AID 1024, 2008. activation factor at 5 µM. hit rate 1.4% among 96,000. recombinant CYP2C9, luciferin-H conversion; stronger effect = higher value; factor 1 = untreated enzyme, 0 = blocked. Cytochrome P450 2C9 (Homo sapiens), P11712;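 active = activation factor of 2 or more for CYP2C9 at a 5 µM dose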;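 also: 0 = sulfaphenazole-blocked wells and 1 = vehicle-only wells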
Target sequence (P11712 whole entry, looked up): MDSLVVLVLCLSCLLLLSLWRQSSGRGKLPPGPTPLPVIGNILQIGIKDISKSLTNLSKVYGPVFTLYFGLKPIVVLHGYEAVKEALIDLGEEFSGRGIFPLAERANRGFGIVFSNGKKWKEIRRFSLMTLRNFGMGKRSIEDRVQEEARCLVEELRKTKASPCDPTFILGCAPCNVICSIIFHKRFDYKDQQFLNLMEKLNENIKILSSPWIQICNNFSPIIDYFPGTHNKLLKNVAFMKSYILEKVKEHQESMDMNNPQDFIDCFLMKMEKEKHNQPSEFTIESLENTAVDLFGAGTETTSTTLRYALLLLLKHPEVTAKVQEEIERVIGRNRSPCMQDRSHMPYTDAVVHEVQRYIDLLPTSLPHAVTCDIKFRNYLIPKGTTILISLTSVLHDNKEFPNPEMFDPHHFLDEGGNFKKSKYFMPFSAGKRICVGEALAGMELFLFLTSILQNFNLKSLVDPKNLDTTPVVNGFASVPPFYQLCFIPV
CYP2C9 inhib: blockers of cytochrome P450 2C9 activity – biochemical, luminescence, ADME assay, primary screen | CYP2C9 Supersomes, luciferin-H conversion | inhibition, % at 5 µM | hit rate 20% among 96,000 | AID 777, 2007;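 active = blocking of liver enzyme CYP2C9 beyond about 50% at 5 µM, limit read from the data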
Active calls of the source: *; . = no result shown. The list is not random: actives were taken first. Their share in the collection is about 27%.

SMILES | CYP2C19 act | sEH inhibitor | CYP2C19 inh | sEH act | CYP2C9 act | CYP2C9 inhib
c1cncc(-c2nc3c(ccc4ccccc43)[nH]2)c1 | 0.9 | 3.6 | 12.7 | -2.9 | 0.8 | 20.1
CCOC(=O)Cc1nnc(NC(=O)COc2ccc(OC)cc2)s1 | 1 | -1.0 | 0.1 | 0.5 | 0.4 | 60.8*
C/C(=C\C(=O)C(F)(F)F)Nc1ccc(C(F)(F)F)cc1 | 1 | -2.6 | 4.4 | 4.4 | 1 | 2.2
Cc1ccc(C(C(=O)NC2CCCCC2)N(Cc2ccco2)C(=O)Cc2c[nH]c3ccccc23)o1 (stereo not given) | 0.5 | -6.2 | 53.6* | 8.1 | 0.5 | 45.8
COc1ccc2oc(=O)c(C(=O)N3c4ccccc4CC3C)cc2c1 (stereo not given) | 0.8 | -6.9 | 19.5 | 5.0 | 0.3 | 67.8*
O=C(Nc1ccc(F)cc1)c1cc(S(=O)(=O)Nc2ccc(F)cc2)cs1 | 0.2 | 8.1 | 76.9* | -5.5 | 0.1 | 90.3*
Cc1ccc(NC(=O)c2cc(NC(=O)c3ccco3)ccc2N2CCOCC2)cc1Cl | 0.5 | -11.4 | 46.8 | 13.6 | 0.3 | 69.3*
COC(=O)c1[nH]c2ccccc2c1NC(=O)CN1CCN(C(=O)c2ccco2)CC1 | 0.7 | -0.2 | 29.5 | 1.7 | 0.7 | 25.4
Cc1ccc(-n2nc3c(c2NC(=O)c2ccc(Br)o2)CSC3)c(C)c1 | 0.8 | 1.1 | 19.4 | 0.4 | 0.3 | 67.1*
CC(=O)Nc1ccc(S(=O)(=O)NCc2ccc(C(=O)NC(C)c3ccccc3)cc2)cc1 (stereo not given) | 0.7 | 14.7 | 26.5 | -16.4 | 0.1 | 90.8*
O=C(CN1CCOCC1)Nc1ccc(-c2nc3ccccc3[nH]2)cc1 | 0.9 | 10.6 | 9.6 | -12.6 | 0.9 | 10.7
Cc1cccc(C)c1OCC(=O)N=Nc1c(O)[nH]c2ccc(Br)cc12 | 0.7 | -13.1 | 33.2 | 10.0 | 0.1 | 87.7*
Cc1ccc(S(=O)(=O)N2CN(Cc3ccco3)c3nc4ccccc4nc32)cc1C | 0.3 | 0.2 | 67.9* | -2.9 | 0.2 | 83.5*
COc1ccc(NC(=O)c2cccnc2N2CCCC2)cc1 | 1.1 | 3.1 | -5.1 | -2.6 | 0.1 | 94.1*
O=C1CCC(C(=O)NC2(C(=O)NC3CCCCC3)CCCCC2)N1 (stereo not given) | 0.9 | 3.0 | 7.9 | -5.1 | 1.1 | -12.8
O=C(NCCO)c1ccc2[nH]c3c(c2c1)CCCC3 | 0.2 | 9.5 | 82.7* | -8.0 | 0.8 | 23.5
Cc1ccc(N(CC(=O)N2CCc3ccccc32)C2=NC(=O)CS2)cc1 | 0.4 | 2.8 | 56.0* | -1.2 | 0.3 | 67.4*
Cc1cc(C)n2nc(CC(=O)NC3CCCCCC3)nc2n1 | 1.1 | 8.0 | -14.4 | -10.9 | 1.2 | -18.4
CN(C)S(=O)(=O)c1ccc(C(=O)Oc2ccccc2)cc1 | 0.8 | 15.4 | 22.4 | -12.9 | 1 | -4.2
CCc1nc2ccccc2c(C(=O)OCc2nnc(-c3ccccc3)o2)c1C | 0.3 | -9.3 | 67.8* | 10.2 | 0.4 | 60.8*
CS(=O)(=O)N(CC(=O)NCc1cccnc1)Cc1ccc(Cl)cc1 | 0 | -1.7 | 97.0* | -0.2 | 0.5 | 53.7*
CC(CCc1ccccc1)NC(=O)c1ccco1 (stereo not given) | . | 3.8 | . | -2.4 | . | .
Cc1ccc(-n2nnnc2SCC(=O)N2c3ccccc3NC(=O)C2(C)C)cc1 | 0.9 | -22.0 | 11.3 | 21.3 | 0.9 | 12.8
CCc1nnc(NC(=O)CSc2nnc(Cc3ccccc3)o2)s1 | 0.7 | 5.4 | 30.6 | -5.7 | 0.7 | 29.7
Cc1nn2c3c(cnc2c1-c1ccccc1)C(=O)CC(C)C3 (stereo not given) | . | 6.2 | . | -6.1 | . | .
SMILES | CYP2C19 act | sEH inhibitor | CYP2C19 inh | sEH act | CYP2C9 act | CYP2C9 inhib
CC/C(=N\NC(=O)CSCc1ccc(Cl)cc1)c1ccc2c(c1)OCCO2 | 0.2 | 78.4 | 77.5* | -78.2 | 0.4 | 58.7*
O=S(=O)(c1cccc(C(F)(F)F)c1)N1CCC(O)(c2cccnc2)CC1 | 0.1 | -26.5 | 88.2* | 25.9 | 1.1 | -8.2
CC(C)Cc1cc(C(=O)Nc2c(F)cc(F)cc2Br)no1 | 0.3 | -10.7 | 68.4* | 10.4 | 1 | 1.5
CCCn1nnc(NC(=O)COc2ccccc2Cl)n1 | 0.7 | 17.0 | 25.4 | -17.4 | 1.1 | -10.2
Cc1ccc2oc3nc(C)c(C(=O)O)cc3c(=O)c2c1 | 0.4 | -6.0 | 60.5* | 6.5 | 0.7 | 31.1
Cc1cc(OCC(=O)N2CCCC2)ccc1Cl | 0.2 | . | 84.8* | . | 0.8 | 20.4
Cc1cc(Nc2ccccc2N2CCOCC2)n2ncnc2n1 | 1 | 13.7 | 4.0 | -15.3 | 0.8 | 15.6
COc1ccc(C2CC(=O)N3CN(Cc4ccco4)CSC3=C2C#N)cc1 (stereo not given) | 0.9 | 2.8 | 8.8 | -3.8 | 0.8 | 20.4
O=C(CSc1nnnn1C1CCCC1)Nc1ccc(F)cc1 | 0.7 | 3.6 | 31.3 | -5.1 | 0.9 | 9.5
COc1ccc(-c2cc(=O)oc3cc(OCc4nn[nH]n4)ccc23)cc1 | 0.7 | -7.7 | 31.4 | 4.7 | 0.2 | 76.0*
CCn1c(SCC(=O)NCCc2ccccc2)nc2c(c1=O)SC(C)C2 (stereo not given) | 0.2 | . | 76.0* | . | 0.1 | 91.8*
O=C(CN1CCCCCC1)Nc1ccc(Br)cc1 | 0.1 | -12.8 | 93.2* | 12.2 | 0.9 | 8.7
O=C(CN1CCC(n2nnc3cc(F)ccc32)CC1)NCc1ccco1 | 0.7 | 5.0 | 26.3 | -4.4 | 0.7 | 29.6
Cc1ccc(C)c(NC2=C(Cl)C(=O)OC2OC(=O)c2ccco2)c1 (stereo not given) | 0.2 | 3.9 | 76.1* | -8.0 | 0.4 | 57.6*
O=C(Cc1coc2ccc3ccccc3c12)NCc1ccccc1 | 0.1 | 0.7 | 86.2* | 2.5 | 2.8* | -183.7
Cn1c(CCCNC(=O)c2cccs2)nc2ccccc21 | 0.7 | -27.0 | 25.8 | 22.7 | 1.3 | -29.7
O=C(N1CCOCC1)N1CCN(S(=O)(=O)N2CCOCC2)CC1 | 1 | 2.9 | 0.2 | -5.2 | 0.9 | 6.1
COC(=O)c1[nH]c2ccc(C)cc2c1NC(=O)Nc1ccc(OC)cc1 | 0.5 | -3.1 | 54.3* | 3.2 | 0.9 | 5.6
CCN(CC)c1ccc(NC(=O)/C=C/c2cc(Br)ccc2OC)cc1 | 0.7 | -0.8 | 29.6 | 3.6 | 2.2* | -120.5
Cc1cccc(NC(=O)Cn2cnc3sc(C)c(S(=O)(=O)N4CCC(C)CC4)c3c2=O)n1 | . | 10.6 | . | -11.1 | . | .
Cc1cccc(-n2nc3c(c2NC(=O)c2ccc(S(=O)(=O)N4CCOCC4)cc2)CSC3)c1C | 0.9 | 10.2 | 6.9 | -8.9 | 0.8 | 17.0
O=C(Cc1ccc(Cl)cc1)Nc1ccc(N2CCN(C(=O)c3ccco3)CC2)c(Cl)c1 | 0.1 | 86.0* | 92.2* | -85.8 | 0 | 96.8*
O=S(=O)(c1ccc(Cl)cc1)N1CCCC1c1nc(-c2cccc(Cl)c2)no1 (stereo not given) | 0.9 | 8.6 | 6.7 | -6.4 | 0.7 | 25.8
COc1ccc2[nH]c(=O)c(CN(C(=O)c3ccncc3)C(C)C)cc2c1 | 0.7 | 2.7 | 28.7 | -1.3 | 0.5 | 50.2*
O=C(CC1(O)C(=O)N(C/C=C/c2ccccc2)c2ccccc21)c1ccccn1 (stereo not given) | 0.1 | . | 91.6* | . | 0.2 | 81.5*

Source: PubChem BioAssay (several laboratories)
